Holding throughout (test): NCI-60 one-dose screen, 48 h (100 = growth as untreated, 0 = no growth, -100 = all killed)
Experiment [1] deals with HCT-15 colon. As to conditions: 10 µM unless noted.
For experiment [2], the system named is HT29 colon. As to conditions: 10 µM unless noted.
Experiment [3] concerns SNB-75 CNS. As to conditions: 10 µM unless noted.
Experiment [4] relates to SNB-19 CNS. As to conditions: 10 µM unless noted.
Experiment [5] relates to U251 CNS. As to conditions: 10 µM unless noted.
For experiment [6], the system named is PC-3 prostate. As to conditions: 10 µM unless noted.
Experiment [7] relates to SK-MEL-5 melanoma. As to conditions: 10 µM unless noted.
The subject of experiment [8] is UACC-62 melanoma. As to conditions: 10 µM unless noted.
Experiment [9] concerns LOX IMVI melanoma. As to conditions: 10 µM unless noted.
Experiment [10] deals with SK-MEL-28 melanoma. As to conditions: 10 µM unless noted.
In experiment [11] the test system is EKVX NSCLC. As to conditions: 10 µM unless noted.
Experiment [12] concerns SN12C renal. As to conditions: 10 µM unless noted.
Experiment [13] relates to UO-31 renal. As to conditions: 10 µM unless noted.
Experiment [14] concerns TK-10 renal. As to conditions: 10 µM unless noted.
The subject of experiment [15] is ACHN renal. As to conditions: 10 µM unless noted.
The test system of experiment [16] is CAKI-1 renal. As to conditions: 10 µM.
The subject of experiment [17] is MOLT-4 leukemia. As to conditions: 10 µM unless noted.
For experiment [18], the system named is CCRF-CEM leukemia. As to conditions: 10 µM unless noted.
Experiment [19] concerns A498 renal. As to conditions: 10 µM unless noted.

In PubChem BioAssay (NCI) one finds growth data, which are given here for eight compounds.

This is part of a sample that, as a whole, favours compounds with a hit. Of some 83,000 tested, about 20% had one in any assay.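 Cell lines were cultured in 96-well plates, exposed to a single compound concentration, and assessed for percent growth 48 hours later.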 A number with no mark means an inactive call. Activity calls are given as the source filed them. Rule for the calls: active = growth percent below 10; inactive = the rest.

`C(=C(\C1=NCCN1)n1cnc2ccccc21)/c1cccc2ccccc12`: the growth in experiment [1] was 88.2%; in experiment [2], 95%; in experiment [3] it was 78.2%; in experiment [4] it was 88.8%; in [5] it was 94.6%; in experiment [6] it was 78.6%. The growth in experiment [7] is 87.3%; in [8], 88.1%; in experiment [9], 83.8%; in experiment [10] it was 93.8%; in experiment [11] it was 87.2%; in experiment [12], 85.4%. Also, the growth in experiment [13] is 62.2%; in [14], 90.9%; in experiment [15] it was 87.2%; in experiment [16], 68.7%; in experiment [17], 93.2%.

For `CCc1ccc(NC(=O)N[C@@H](Cc2cc(F)cc(F)c2)C(=O)N[C@@H]2C(=O)N3CCC[C@H]3C(=O)N3CCO[C@H](C)[C@H]3C(=O)N[C@@H](CO)C(=O)N3C[C@H](C)C[C@H]3C(=O)O[C@H]2C)c(F)c1`, the growth in experiment [1] was 15.8%; in [2] it was 30.5%; in [3], 20.3%; in [4], 26.9%; in experiment [5], 29%; in experiment [6], 17.3%. Further, the growth in experiment [7] was -2.9% (active); in experiment [8], 26.3%; in [9] it was 20.4%; in experiment [10], 43.4%; in [11], 28.4%; in experiment [13], 36.4%. In addition, the growth in [14] was 55.9%; in [15], 34.7%; in [16], 20.3%; in experiment [18] it was 35%; in experiment [17], 43.3%.

With `CCCCCCNC(=O)Oc1ccc(/C(=C(/C)c2ccccc2)c2ccc(OCCN(C)C)cc2)cc1`, the growth is -32.3% (active) in experiment [1]; -25.6% (active) in experiment [2]; 73.5% in experiment [3]; 64.4% in experiment [4]; 54.7% in experiment [5]; 70.6% in experiment [6]. For the same compound, the growth in experiment [7] was 78.2%; in [8] it was 52.8%; in [9], 13.8%; in experiment [10], 55.1%; in experiment [11] it was 72.2%; in [12] it was 63.6%. For the same compound, the growth was 53.9% in experiment [13]; 71.3% in experiment [15]; 50.9% in experiment [16]; 76.5% in experiment [19]; 67.9% in experiment [18]; 34.7% in [17].

With `CC1(COc2ccc3ncc(C#Cc4cncc(C(=O)Nc5cc(C(C)(C)C)on5)c4)n3n2)COC1`, the growth in experiment [1] is 26%; in [2] it was 101%; in [3], 12.8%; in experiment [4], 60.9%; in experiment [5], 29%; in experiment [6] it was 43.4%. The growth was 7.95% (active) in experiment [7]; 29.6% in [8]; 11% in experiment [9]; 51.4% in [10]; 41.5% in [11]; 30.4% in experiment [12]. The growth in [13] was 26.9%; in experiment [14] it was 91.6%; in experiment [15], 30.6%; in experiment [16], 35.4%; in experiment [18] it was 39.5%; in experiment [17] it was 45.6%.

Turning to `Fc1ccccc1/C=C(/C1=NCCN1)n1cnc2ccccc21`, the growth in [1] was 93%; in experiment [2] it was 112%; in experiment [3] it was 92.2%; in experiment [4], 97.6%; in experiment [5] it was 101%; in [6], 95.7%. For the same compound, the growth is 106% in [7]; 94.9% in experiment [8]; 90.3% in experiment [9]; 95.3% in experiment [10]; 95% in experiment [11]; 97.4% in experiment [12]. In addition, the growth in [13] is 85.3%; in experiment [14] it was 99.4%; in experiment [15] it was 97%; in experiment [16], 84.1%; in [18] it was 108%; in experiment [17], 106%.

For the compound `CSc1nccc(-c2c(-c3ccc(F)c(OCc4ccc(F)cc4)c3)nc3sccn23)n1`, the growth in experiment [1] was 64.6%; in experiment [2], 67.8%; in experiment [3] it was 113%; in [4], 72.6%; in experiment [5], 60.2%; in [6] it was 55.2%. Besides, the growth is 19.2% in [7]; 38% in experiment [8]; 74% in experiment [9]; 87.5% in [10]; 89.8% in experiment [11]; 74% in experiment [12]. Further, the growth in [13] was 53.7%; in [15], 43.8%; in experiment [16], 68%; in [19], 46.5%; in [18], 81.8%; in experiment [17] it was 45.1%.

For `C=CCn1c(SCC(=O)Nc2cccc(C(=O)/C=C/c3ccccc3)c2)nc2ccccc2c1=O`, the growth in experiment [1] was 57.9%; in [2], 14.7%; in experiment [3], 82.1%; in experiment [4], 77.1%; in [5] it was 46.7%; in [6] it was 77.4%. For the same compound, the growth is 98.6% in experiment [7]; 86.3% in experiment [8]; 24.4% in [9]; 95.4% in experiment [10]; 99.3% in experiment [11]; 67.4% in experiment [13]. In addition, the growth in [14] is 116%; in experiment [15], 93.9%; in experiment [16], 80.1%; in [19] it was 92.9%; in [18], 72.1%.

For `CC1CCc2c(sc3nc(SCC(=O)N/N=C/c4cccc(O)c4O)n(-c4ccccc4)c(=O)c23)C1` (stereo unspecified), the growth in experiment [1] is 85.6%; in experiment [2], 105%; in experiment [3], 99.2%; in [4] it was 98.1%; in experiment [5] it was 90.9%; in [6], 76.8%. The growth is 94.1% in experiment [7]; 84% in [8]; 60.4% in experiment [9]; 78.4% in experiment [10]; 85.6% in experiment [11]; 84% in experiment [12]. For the same compound, the growth was 73.2% in experiment [13]; 116% in experiment [14]; 71.9% in experiment [15]; 76.3% in [16]; 91.9% in [18]; 85% in [17].
